Screens as filed in PubChem BioAssay.
RORgamma inh: qHTS for inhibitors of ROR gamma transcriptional activity; 5.4% of 310,000 active; Nuclear receptor ROR-gamma (Mus musculus), P51450; Drosophila S2 Gal4-RORgamma UAS-luciferase reporter, 20 h; Potency, µM (doses to about 53.6 µM), for the others: at the top dose activity change, negative = inhibition, most hits filed as inhibitors; further: nearly all actives have a fitted effect of over 60% in size
Target sequence (P51450 whole entry, looked up, the tested form may be a part): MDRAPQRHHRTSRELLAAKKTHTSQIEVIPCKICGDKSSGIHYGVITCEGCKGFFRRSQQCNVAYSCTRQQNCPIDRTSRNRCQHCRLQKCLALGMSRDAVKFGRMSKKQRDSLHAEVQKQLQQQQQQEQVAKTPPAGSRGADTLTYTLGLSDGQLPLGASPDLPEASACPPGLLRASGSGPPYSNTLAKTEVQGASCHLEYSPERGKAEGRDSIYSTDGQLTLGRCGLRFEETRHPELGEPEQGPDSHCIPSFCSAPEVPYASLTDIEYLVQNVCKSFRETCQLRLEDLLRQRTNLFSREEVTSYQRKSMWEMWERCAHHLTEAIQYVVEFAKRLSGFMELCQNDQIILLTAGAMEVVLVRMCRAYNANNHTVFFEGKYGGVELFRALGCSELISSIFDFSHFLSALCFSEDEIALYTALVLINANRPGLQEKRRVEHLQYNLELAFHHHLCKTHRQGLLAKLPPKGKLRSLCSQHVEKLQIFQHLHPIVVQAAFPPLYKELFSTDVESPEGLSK
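Drosophila S2 cells stably expressing Gal4-DBD/mouse RORγ fusion under metallothionein promoter plus UAS-luciferase; compound 1 h, then 700 uM CuSO4 induction for 20 h at ambient temperature; inhibition read as reduced luminescence.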
TDP1 cell CPT: qHTS for Inhibitors of human tyrosyl-DNA phosphodiesterase 1 (TDP1): qHTS in cells in presence of CPT. 12% of 420,000 active. Potency, µM (top dose mostly 46.2 µM), without a hit: at the highest dose activity change, negative = growth inhibition, hits mostly inhibitors. chicken DT40 Tdp1-/-;hTDP1 cells + 20 nM CPT, ATP luminescence, 48 h; further: nearly all actives have a fitted effect of over 55% in size
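Cell growth measured by CellTiter-Glo luminescence after a minimum 48 h, 37 C compound exposure with 20 nM CPT in Tdp1-knockout DT40 cells stably expressing hTDP1, seeded 400/well; qHTS titration format.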
ALOX12 inh: Primary qHTS assay for inhibitors of human arachidonate 12S-lipoxygenase (ALOX12): Round 2 | 1.1% of 580,000 active | purified 12hLO, xylenol orange hydroperoxide absorbance | Potency, µM (highest dose often 108 µM), for the others: at the top dose activity change, negative = inhibition, most hits filed as inhibitors
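Hydroperoxide product was detected by ferrous iron/xylenol orange as the 573 to 405 nm absorbance ratio. Arachidonic acid at 40 uM (final) was turned over for 30 min at room temperature by 150 nM human 12hLO, pH 7.0 Hepes buffer, after 15 min compound preincubation.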
Gal4-VP16 FLuc: VP16 counterscreen qHTS for inhibitors of ROR gamma transcriptional activity; Drosophila S2 Gal4-VP16 UAS-luciferase, luminescence, 20 h; Potency, µM (series often up to 53.6 µM), inactives show top-dose activity, negative = inhibition, actives largely listed as inhibitors; 3.5% of 310,000 active; AID 2546, 2010;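 further: Gal4-VP16 expression switched on by copper sulfate through the metallothionein promoter; nearly all actives have a fitted effect of over 50% in size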
ELG1 DNA repair: qHTS screen for small molecules that inhibit ELG1-dependent DNA repair in human embryonic kidney (HEK293T) cells expressing luciferase-tagged ELG1; HEK293T ELG1-luciferase reporter, luminescence, 16 h; DNA damage induced by 5-fluorouridine; Potency, µM (top dose mostly 46.1 µM), for inactives: top-dose activity change, negative = inhibition, actives largely listed as inhibitors; 2.3% of 330,000 active; further: nearly all actives have a fitted effect of over 55% in size
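Cells (2,000 per well) received 5-fluorouridine plus test compound or DMSO and were incubated 16 hr at 37 °C, 5% CO2. Luciferase activity was read by luminescence 30 min after ONE-Glo addition; signal suppression marked inhibition of damage-induced ELG1 function.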
DT40 TDP1 no CPT: qHTS for Inhibitors of human tyrosyl-DNA phosphodiesterase 1 (TDP1): qHTS in cells in absence of CPT. DT40 Tdp1-/- hTDP1 cells, no CPT, ATP luminescence, 48 h. Potency, µM (titrated, usually from 46.2 µM), inactives show at the highest dose activity change, negative = growth inhibition, most hits filed as inhibitors. 15% of 420,000 active. AID 686978, 2013; further: nearly all actives have a fitted effect of over 55% in size
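Luminescent ATP content (CellTiter-Glo) served as the growth readout. Knockout chicken DT40 cells expressing human TDP1 were exposed to compounds without camptothecin for a minimum 48 hr at 37 °C.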
Numbers without * were called inactive; ? = inconclusive; nt = no result shown; ! = repeats disagree; [ ] = remark or other dose. In the library only some 15% were active in any assay of this set; here they are far more common. The call rests on the fitted dose curve; in most records, active means well fitted curve in the direction sought with a large enough effect; inconclusive means small, poorly fitted or top-dose-only effect, or another doubt; inactive means no such curve, though single readings can be large; an effect the other way counts as inactive or inconclusive. On the % scale 0 is the no-effect control and ±100 the full control effect; potency means the concentration at half of the fitted maximal effect.

SMILES | RORgamma inh | TDP1 cell CPT | ALOX12 inh | Gal4-VP16 FLuc | ELG1 DNA repair | DT40 TDP1 no CPT
Cn1c(/C=N/NC(=O)c2ccccc2Br)nc2ccccc21 | -31% | ? | -27% | -28% | -9% | 18µM*
CCOC(=O)[C@]12CCCC=C1N(CCc1ccc(OC)c(OC)c1)C(=O)[C@H](CC(=O)NCc1ccccc1)C2 | nt | 16µM* | -16% | nt | nt | 13µM*
CC(=O)NC1=CC(=O)c2nonc2C1=O | nt | 0.079µM* | nt | nt | nt | ?
COC(=O)c1ccc(C(=O)OC)c(NC(=O)CN2CCN(c3ccccc3OC)CC2)c1 | -7% | ? | -26% | 2% | ? | 26µM*
CN1CCN(c2ncnc3c2ncn3[C@H]2CN(Cc3ccccc3)C[C@@H](CO)O2)CC1 | nt | ? | 26% | nt | nt | -23%
CCc1cc(/C(Cc2ccc3ccccc3n2)=N\O)c(O)cc1O | ? | ? | 7% | ? | ? | ?
O=C(NCCF)c1cccc(S(=O)(=O)NCCCc2ccncc2)c1 | nt | nt | 3% | nt | nt | nt
Cc1nnc(Sc2nc3c(c(=O)n(C)c(=O)n3C)n2Cc2ccc(Cl)cc2)s1 | ? | ? | 4% | 1% | -22% | 16µM*
C=CCNC(=S)NNC(=O)C1CC1 | nt | nt | 1% | nt | nt | nt
COC(=O)c1ccccc1NC(=O)Cn1nc(C(F)(F)F)c2c1CCCC2 | nt | 23µM* | -8% | nt | nt | 7.3µM*
O=C(Nc1ncc(Cc2ccc(Cl)cc2)s1)c1ccc2c(c1)CC(c1ccccc1)OC2=O (stereo not drawn) | nt | 4.6µM* | 11% | nt | nt | 7.3µM*
Cc1ccc2nc(C(C)(C)C)c(Cc3ccccc3C(F)(F)F)n2c1 | nt | 16µM* | ? | nt | nt | 15µM*
N/C(=N\OC(=O)c1ccc(F)cc1)c1cccc([N+](=O)[O-])c1 | 2% | -11% | 10% | -11% | ? | -23%
CN(C)c1ccc2c(O)cc(=O)n(C)c2c1 | ? | 15µM* | -8% | -15% | 9% | 16µM*
CCCNC(=O)c1csc(Nc2cccc3ccccc23)n1 | 25% | ? | 0% | 0% | -26% | ?
CC(C)Oc1ccc(CNC(=O)Cn2c(=O)nc3n2C(=O)N(c2ccccc2)C3)cc1 | nt | nt | 38% | nt | nt | nt
O=C(O)Cn1c(=O)c2c(ncn2Cc2ccccc2)n(Cc2ccccc2)c1=O | nt | nt | -2% | nt | nt | nt
CCOC(=O)C1(Cc2ccccc2)CCN(Cc2cccc3nccnc23)CC1 | -24% | ? | -11% | 15% | ? | 18µM*
FC(F)(F)c1ccc2c(c1)nc(-c1ccc(Cl)cc1)c1nccn12 | nt | nt | -10% | nt | nt | nt
O=C(NNC(=O)c1cc(Br)ccc1O)c1csc(N2CCOCC2)n1 | nt | ? | nt | nt | ? | 21µM*
Cc1ccc2c(c1)N(C(=O)CCC(=O)NCCCN1CCN(C)CC1)CCO2 | -22% | 0% | -10% | -6% | 2% | -26%
CCn1cc(S(=O)(=O)c2ccccc2)c(=O)c2cc(F)c(N3CCCC3)cc21 | nt | 21µM* | -5% | nt | nt | ?
COCCNC(=O)[C@H]1C[C@H](Oc2ccccc2)CN1Cc1cccc(C)c1 | nt | nt | 27% | nt | nt | nt
Cc1cccc(NC(=O)CCCN2C(=S)NC(C)(C)CC2C)c1C (stereo not drawn) | 11µM* | 5% | -21% | -24% | 1% | -7%
COc1ccc(/C=N/Nc2nc3ccccc3[nH]2)c(OC)c1OC | 13µM* | ? | 3% | -25% | ? | ?
SMILES | RORgamma inh | TDP1 cell CPT | ALOX12 inh | Gal4-VP16 FLuc | ELG1 DNA repair | DT40 TDP1 no CPT
COc1ccccc1N1CCN(C(=O)c2oc3ccccc3c2C)CC1 | 8% | 16µM* | -3% | 0% | 3% | 21µM*
Cc1ccc(C(C[N+](=O)[O-])Sc2ccc(N)cc2)cc1 (stereo not drawn) | 11µM* | 4.1µM* | -24% | 5.6µM* | ? | 6.5µM*
COC(=O)c1c(SC)nc2ccccc2c1OCc1ccc(C)cc1C | nt | ? | ? | nt | nt | 26µM*
Cc1cccc(NC(=O)c2ccc3nc(CCc4ccccc4)oc3c2)c1C | nt | 18µM* | -16% | nt | nt | ?
COc1ccccc1NC(=O)c1c(Nc2ccccc2F)sc(C(=O)Nc2cccc(Cl)c2)c1N | ? | ? | 0% | ? | ? | 26µM*
Cc1ccc(NC(c2nnc(-c3ccccc3)o2)c2ccccc2F)c([N+](=O)[O-])c1 (stereo not drawn) | nt | -23% | -9% | nt | nt | 23µM*
Cc1occc1C(=O)N/N=C/c1ccc[nH]1 | nt | -13% | 487% | nt | nt | 7%
O=c1[nH]nc(CNc2ccc(Cl)cc2Cl)c2ccccc12 | ? | ? | -8% | -1% | -3% | ?
Cc1cccc(N/C=C/C(=O)c2cccs2)c1C | 10µM* | -13% | 9% | ? | ? | -24%
COc1cccc(S(=O)(=O)N2CCCC(CN3CCOCC3)CC2)c1 (stereo not drawn) | nt | nt | 19% | nt | nt | nt
CC(C)Oc1ccc(Br)cc1/C=N/O | nt | nt | -26% | nt | nt | nt
CN1C(=O)C(CC(=O)Nc2ccc(F)cc2)N(NC(=O)c2cccc(F)c2)C1=S (stereo not drawn) | -5% | 12% | -2% | 8% | -4% | -18%
COc1ccccc1C(=O)Nc1ccc([C@H]2OCC(=O)N(Cc3ccccc3)[C@@H]2CO)cc1 | nt | nt | 5% | nt | nt | nt
O=S(=O)(c1cccc(S(=O)(=O)N2CCCC2)c1)c1cccc(S(=O)(=O)N2CCCC2)c1 | -8% | 13µM* | -26% | -1% | 21µM* | ?
Cc1ccc(NC(=S)Nc2cccc3cnccc23)c(C)c1 | 16µM* | 8% | -18% | -26% | 21µM* | ?
CC(C)c1ccc(/C=C(\C#N)c2nc(-c3ccc(O)cc3)cs2)cc1 | nt | 3.3µM* | ? | nt | nt | 2.6µM*
O=C(NC(=S)N(CCc1ccccc1)CCc1ccccc1)c1ccco1 | 0.11µM* | 18µM* | ? | 0.045µM* | -3% | 12µM*
O=C(NCCc1csc(-c2ccccc2)n1)c1cccs1 | 27% | 23µM* | 27% | 6% | -3% | 9.2µM*
CCNC(=O)[C@@H]1C[C@H](NC(=O)Cc2ccccc2F)CN1C1CCOCC1 | nt | nt | 11% | nt | nt | nt
